What all share (conditions): mRNA level, 48 h; actives raise or lower the signal
Read-out in assay [1]: DNA damage-inducible transcript 3 (DDIT3), DDIT3 (gene 1649)
Briefly: LTEA_HepaRG_DDIT3: Life Technologies and Expression Analysis (LTEA) Assay for DNA damage-inducible transcript 3 (DDIT3) using HepaRG (AID 2283488). In outline:
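HepaRG cells, 48 h after plating, exposed 48 h in serum-free induction medium to 8 half-log concentrations up to 100 uM in 0.5% DMSO, in duplicate. DDIT3 mRNA measured by TaqMan qRT-PCR, normalized to ACTB, GAPDH and POLR2A. Fitted bidirectionally against DMSO.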

Read-out in assay [2]: Pro-epidermal growth factor (Homo sapiens) (UniProt P01133)
Briefly: LTEA_HepaRG_EGF: Life Technologies and Expression Analysis (LTEA) Assay for Epidermal growth factor (EGF) using HepaRG (AID 2283489). In outline: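 HepaRG, 48 h dosing, 100 uM top, half-log x8, 0.5% DMSO. Readout: TaqMan qRT-PCR (Fluidigm array), housekeeping-normalized. Gain or loss of signal fit vs DMSO.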

Read-out in assay [3]: Early growth response protein 1 (EGR1) transcription factor, EGR1 (gene 1958)
Briefly: LTEA_HepaRG_EGR1: Life Technologies and Expression Analysis (LTEA) Assay for Early growth response protein 1 (EGR1) transcription factor using HepaRG (AID 2283490). In outline:
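Differentiated HepaRG cells in serum-free induction medium exposed 48 hours, duplicate, to 8 half-log concentrations up to 100 uM in 0.5% DMSO. EGR1 mRNA measured by TaqMan qRT-PCR, normalized to ACTB, GAPDH, POLR2A; bidirectional fit versus DMSO.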

Read-out in assay [4]: Ezrin (EZR), EZR (gene 7430)
Briefly: LTEA_HepaRG_EZR: Life Technologies and Expression Analysis (LTEA) Assay for Ezrin (EZR) using HepaRG (AID 2283491). A digest of the protocol: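 EZR transcript levels came from Fluidigm qRT-PCR and were normalized to three housekeeping genes after 48 h chemical exposure of HepaRG cells. Dosing used an 8-point half-log series with a 100 uM top concentration in 0.5% DMSO, tested in duplicate; both directions were fitted versus vehicle.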

Read-out in assay [5]: Fatty Acid-Binding Protein 1 (FABP1), FABP1 (gene 2168)
Briefly: LTEA_HepaRG_FABP1: Life Technologies and Expression Analysis (LTEA) Assay for Fatty Acid-Binding Protein 1 (FABP1) using HepaRG (AID 2283494). A digest of the protocol:
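Differentiated human HepaRG cells exposed 48 h in serum-free induction medium to eight half-log concentrations up to 100 uM (0.5% DMSO), duplicate. FABP1 mRNA by qRT-PCR, normalised to ACTB, GAPDH, POLR2A; bidirectional fitting against DMSO.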

Read-out in assay [6]: Glutathione S-Transferase (GSTA2), GSTA2 (gene 2939)
Briefly: LTEA_HepaRG_GSTA2: Life Technologies and Expression Analysis (LTEA) Assay for Glutathione S-Transferase (GSTA2) using HepaRG (AID 2283497). In outline:
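Differentiated human HepaRG cells were exposed in duplicate for 48 h in serum-free induction medium, 8 points from 100 uM top in half-log steps, 0.5% DMSO. GSTA2 mRNA was measured by TaqMan qRT-PCR, normalized to ACTB, GAPDH and POLR2A; bidirectional fit versus DMSO.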

Read-out in assay [7]: Glutamate-cysteine ligase catalytic (GCLC), GCLC (gene 2729)
Briefly: LTEA_HepaRG_GCLC: Life Technologies and Expression Analysis (LTEA) Assay for Glutamate-cysteine ligase catalytic (GCLC) using HepaRG (AID 2283498). In outline:
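Differentiated HepaRG cells exposed 48 h in serum-free induction medium, eight-point half-log series topping at 100 uM in 0.5% DMSO, duplicates. GCLC mRNA by qRT-PCR normalized to ACTB, GAPDH and POLR2A, fitted bidirectionally versus DMSO.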

Read-out in assay [8]: growth arrest and DNA damage 45 (GADD45G), GADD45G (gene 10912)
Briefly: LTEA_HepaRG_GADD45G: Life Technologies and Expression Analysis (LTEA) Assay for growth arrest and DNA damage 45 (GADD45G) using HepaRG (AID 2283499). A digest of the protocol: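 Gain or loss of GADD45G mRNA, quantified by TaqMan qRT-PCR against three housekeeping genes, is fitted in both directions relative to 0.5% DMSO. Human HepaRG cultures receive test chemical for 48 h at up to 100 uM.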

Read-out in assay [9]: Glutamate-cysteine ligase regulatory (GCLM), GCLM (gene 2730)
Briefly: LTEA_HepaRG_GCLM: Life Technologies and Expression Analysis (LTEA) Assay for Glutamate-cysteine ligase regulatory (GCLM) using HepaRG (AID 2283500). In outline:
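Differentiated HepaRG cells exposed 48 h in serum-free induction medium to eight half-log concentrations up to 100 uM (0.5% DMSO). GCLM mRNA by TaqMan qRT-PCR, normalized to ACTB, GAPDH and POLR2A; bidirectional fit versus DMSO.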

Read-out in assay [10]: Cytochrome P450 (CYP2B6), CYP2B6 (gene 1555)
Briefly: LTEA_HepaRG_CYP2B6: Life Technologies and Expression Analysis (LTEA) Assay for Cytochrome P450 (CYP2B6) using HepaRG (AID 2283481). A digest of the protocol: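 HepaRG cells plated 48 h, switched to serum-free induction medium, then dosed 48 h (8 points, half-log from 100 uM, 0.5% DMSO). RNA isolated; CYP2B6 expression measured by qRT-PCR; gain or loss fitted relative to DMSO.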

Read-out in assay [11]: Cytochrome P450 2C19 (Homo sapiens) (UniProt P33261)
Briefly: LTEA_HepaRG_CYP2C19: Life Technologies and Expression Analysis (LTEA) Assay for CYP2C19 using HepaRG (AID 2283482). A digest of the protocol:
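Transcript levels of CYP2C19 were quantified by qRT-PCR after HepaRG cells were treated for 48 hours with test chemicals up to 100 uM (eight half-log concentrations, 0.5% DMSO vehicle). Gain or loss of signal was fitted relative to DMSO.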

Read-out in another assay: CYP2C8 (gene 1558)
Briefly: LTEA_HepaRG_CYP2C8: Life Technologies and Expression Analysis (LTEA) Assay for CYP2C8 using HepaRG (AID 2283483). A digest of the protocol:
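Differentiated HepaRG cells in serum-free induction medium exposed 48 h in duplicate to 8 half-log concentrations from 100 uM in 0.5% DMSO. CYP2C8 mRNA by qRT-PCR normalized to ACTB, GAPDH, POLR2A; bidirectional fit versus DMSO.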

Read-out in the next assay: CYP2E1 (gene 1571)
Briefly: LTEA_HepaRG_CYP2E1: Life Technologies and Expression Analysis (LTEA) Assay for CYP2E1 using HepaRG (AID 2283485). A digest of the protocol: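 HepaRG cells, plated 48 h, then exposed 48 h in serum-free induction medium to eight half-log concentrations from 100 uM in 0.5% DMSO, duplicate. CYP2E1 mRNA by qRT-PCR, normalized to ACTB/GAPDH/POLR2A; bidirectional fit versus DMSO.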

Read-out in assay [12]: Cytochrome P450 3A7 (Homo sapiens) (UniProt P24462)
Briefly: LTEA_HepaRG_CYP3A7: Life Technologies and Expression Analysis (LTEA) Assay for CYP3A7 using HepaRG (AID 2283492). A digest of the protocol:
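Human HepaRG liver cells, 48 h post-plating, switched to serum-free induction medium and exposed in duplicate for 48 h. Dosing: 100 uM top, half-log dilutions, 8 points, 0.5% DMSO vehicle. Read-out: CYP3A7 mRNA, gain or loss fitted against DMSO baseline.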

Read-out in a further assay: CYP3A5 (gene 1577)
Briefly: LTEA_HepaRG_CYP3A5: Life Technologies and Expression Analysis (LTEA) Assay for CYP3A5 using HepaRG (AID 2283493). A digest of the protocol:
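HepaRG cells, plated 48 h then in serum-free induction medium, dosed in duplicate for 48 h with eight half-log concentrations up to 100 uM in 0.5% DMSO. Gene mRNA by Fluidigm TaqMan qRT-PCR, normalized to ACTB, GAPDH, POLR2A.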

Read-out in assay [13]: Cytochrome P450 4A22 (Homo sapiens) (UniProt Q5TCH4)
Briefly: LTEA_HepaRG_CYP4A22: Life Technologies and Expression Analysis (LTEA) Assay for Cytochrome P450 4A22 (CYP4A22) using HepaRG (AID 2283495). A digest of the protocol: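 Readout is CYP4A22 transcript induction or loss, quantified by qRT-PCR and normalized to ACTB, GAPDH and POLR2A. Human HepaRG cells receive test chemicals for 48 h at eight half-log concentrations from 100 uM in 0.5% DMSO.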

Read-out in assay [14]: Cytochrome P450 7A1 (Homo sapiens) (UniProt P22680)
Briefly: LTEA_HepaRG_CYP7A1: Life Technologies and Expression Analysis (LTEA) Assay for Cytochrome P450 7A1 (CYP7A1) using HepaRG (AID 2283496). In outline:
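HepaRG cells plated 48 h, then switched to serum-free induction medium and exposed in duplicate for 48 h to 8-point half-log series from 100 uM in 0.5% DMSO. CYP7A1 mRNA by qRT-PCR (TaqMan), normalized to ACTB/GAPDH/POLR2A; bidirectional fit versus DMSO.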

Read-out in the next assay: CYP4A11 (gene 1579)
Briefly: LTEA_HepaRG_CYP4A11: Life Technologies and Expression Analysis (LTEA) Assay for CYP4A11 using HepaRG (AID 2283486). In outline: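 HepaRG, 48 h chem exposure, 8 conc (100 uM top, half-log), 0.5% DMSO vehicle; qRT-PCR readout, housekeeping-gene normalized; bidirectional curve fit vs DMSO baseline.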

Read-out in assay [15]: Cytochrome P450 3A4 (Homo sapiens) (UniProt P08684)
Briefly: LTEA_HepaRG_CYP3A4: Life Technologies and Expression Analysis (LTEA) Assay for CYP3A4 using HepaRG (AID 2283487). In outline: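 Differentiated HepaRG cells, plated 48 h, then dosed 48 h in serum-free induction medium with 0.5% DMSO, 8 half-log concentrations up to 100 uM, duplicate. CYP3A4 mRNA by qRT-PCR, normalized to ACTB/GAPDH/POLR2A; bidirectional fit versus DMSO.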

Each structure is given as a SMILES string. Calls of active or inactive are those of the source. The calls were made as follows: active = hit-call score of the fitted dose curve at least 0.9, where 1 is the maximum; inactive = score below 0.9.

Cytochrome P450 2C19 (Homo sapiens), sequence (P33261 whole entry, looked up): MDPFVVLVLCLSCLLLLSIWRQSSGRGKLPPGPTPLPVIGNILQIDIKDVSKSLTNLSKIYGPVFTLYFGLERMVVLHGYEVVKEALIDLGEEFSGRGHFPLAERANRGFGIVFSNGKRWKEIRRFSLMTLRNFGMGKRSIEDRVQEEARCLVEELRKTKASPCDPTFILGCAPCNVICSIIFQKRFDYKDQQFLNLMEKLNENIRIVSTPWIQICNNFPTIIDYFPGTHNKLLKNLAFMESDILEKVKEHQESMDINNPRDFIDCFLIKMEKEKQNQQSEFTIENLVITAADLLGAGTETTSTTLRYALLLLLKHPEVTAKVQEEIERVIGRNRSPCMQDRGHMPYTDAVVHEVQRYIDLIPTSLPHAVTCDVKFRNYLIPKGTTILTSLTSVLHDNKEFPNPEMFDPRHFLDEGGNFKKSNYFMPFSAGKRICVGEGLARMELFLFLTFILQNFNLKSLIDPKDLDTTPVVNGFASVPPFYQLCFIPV
Cytochrome P450 3A7 (Homo sapiens), sequence (P24462 whole entry, looked up): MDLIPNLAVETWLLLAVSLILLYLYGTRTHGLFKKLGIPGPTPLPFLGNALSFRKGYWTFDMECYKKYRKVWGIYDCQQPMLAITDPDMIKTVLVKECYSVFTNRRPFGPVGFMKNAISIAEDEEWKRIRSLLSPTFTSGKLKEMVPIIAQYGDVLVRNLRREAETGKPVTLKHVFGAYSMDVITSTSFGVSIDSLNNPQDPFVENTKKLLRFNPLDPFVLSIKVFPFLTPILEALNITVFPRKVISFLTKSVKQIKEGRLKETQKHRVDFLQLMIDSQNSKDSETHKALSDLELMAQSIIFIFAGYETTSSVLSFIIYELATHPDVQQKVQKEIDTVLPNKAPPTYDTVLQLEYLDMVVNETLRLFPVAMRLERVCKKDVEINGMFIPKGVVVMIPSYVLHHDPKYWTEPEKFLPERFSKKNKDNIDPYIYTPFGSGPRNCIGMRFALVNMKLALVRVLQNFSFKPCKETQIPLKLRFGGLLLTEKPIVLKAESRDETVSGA
Cytochrome P450 3A4 (Homo sapiens), sequence (P08684 whole entry, looked up): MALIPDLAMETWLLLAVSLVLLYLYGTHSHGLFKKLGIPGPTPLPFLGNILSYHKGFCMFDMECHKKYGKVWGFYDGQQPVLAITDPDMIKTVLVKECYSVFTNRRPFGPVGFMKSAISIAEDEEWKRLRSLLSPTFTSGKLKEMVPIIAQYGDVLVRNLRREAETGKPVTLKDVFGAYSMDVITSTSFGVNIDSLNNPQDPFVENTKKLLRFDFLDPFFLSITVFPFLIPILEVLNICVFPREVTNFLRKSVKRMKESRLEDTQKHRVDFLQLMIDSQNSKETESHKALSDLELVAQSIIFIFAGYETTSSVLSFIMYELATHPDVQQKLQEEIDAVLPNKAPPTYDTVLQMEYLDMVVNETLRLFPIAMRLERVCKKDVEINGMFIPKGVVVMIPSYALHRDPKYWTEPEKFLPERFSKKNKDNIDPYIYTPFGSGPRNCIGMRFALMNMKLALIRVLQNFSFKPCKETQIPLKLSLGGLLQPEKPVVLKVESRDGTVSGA

On to `CCCCCCCC1CCC(=O)O1` (stereo unspecified), for which the compound was called inactive in assay [1], in assay [2], in [3], in [4], in [5] and in assay [6]. Further, the call in assay [7], in assay [8] and in [9] was inactive.
As for `CCCCCCCCCCCCCCO`, the result (in [10]; in assay [11]; in the assay with CYP2C8 (gene 1558); in the assay with CYP2E1 (gene 1571); in [1]; in assay [2]) was inactive. Also, the compound was called inactive (in assay [4]; in assay [12]; with CYP3A5 (gene 1577); in assay [5]; in assay [13]; in assay [14]). The result in assay [6], in assay [7], in assay [8] and in [9] was inactive.
As for `CCn1nc(C)c2c1C(=O)NCC(c1ccc(O)cc1)=N2`, the AC50 in assay [10] is 32.9 µM (active); with CYP4A11 (gene 1579) it was 27.9 µM (active); in assay [12] it was 34.1 µM (active); in assay [13], 33.9 µM (active). For the same compound, the compound was classed as inactive (in [11]; in the assay with CYP2C8 (gene 1558); in assay [1]; in assay [2]; in [3]; in assay [4]). Further, the call (with CYP3A5 (gene 1577); in assay [5]; in assay [14]; in assay [6]; in assay [7]; in [8]) was inactive. The result in assay [9] was inactive.
Turning to `CCCOc1ccc(S(=O)(=O)N2CCN(CC)CC2)cc1-c1nc2c(CC)n(Cc3ccccn3)nc2c(=O)[nH]1`, the AC50 was 5.14 µM (active) in [10]; 18.2 µM (active) in [11]; 3.5 µM (active) with CYP2C8 (gene 1558); 30.9 µM (active) with CYP4A11 (gene 1579); 2.11 µM (active) in [15]; 69.6 µM (active) in [1]. The AC50 in [12] is 1.22 µM (active); in assay [5], 12.1 µM (active); in assay [13], 9.92 µM (active); in assay [14] it was 4.07 µM (active); in [8], 77.9 µM (active). In addition, the result (in [2]; in assay [4]; in the assay with CYP3A5 (gene 1577); in assay [6]; in assay [7]; in [9]) was inactive.
In the case of `Cc1ncc([C@@H](CCCCCCc2ccc3c(n2)NCCC3)CC(=O)O)cn1`, the outcome (in assay [10]; in [11]; with CYP2C8 (gene 1558); in assay [1]; in [2]; in assay [4]) was inactive. In addition, the compound was classed as inactive (in assay [12]; with CYP3A5 (gene 1577); in assay [5]; in assay [13]; in [14]; in assay [6]). Also, the result in assay [7], in assay [8] and in [9] was inactive.
Turning to `CC(=O)c1ccccc1`, the outcome (in assay [10]; in assay [11]; with CYP2C8 (gene 1558); in assay [1]; in [2]; in [4]) was inactive. The compound was classed as inactive (in [12]; with CYP3A5 (gene 1577); in [5]; in assay [13]; in assay [14]; in assay [6]). Besides, the call in assay [7], in [8] and in assay [9] was inactive.
On to `CC(C)CC(C)O` (stereo unspecified), for which the outcome (in assay [10]; in assay [11]; with CYP2C8 (gene 1558); in the assay with CYP4A11 (gene 1579); in assay [1]; in assay [2]) was inactive. The call (in assay [4]; in assay [12]; with CYP3A5 (gene 1577); in assay [5]; in [13]; in [14]) was inactive. Besides, the outcome in assay [6], in [7], in [8] and in assay [9] was inactive.
In the case of `CCCCOC(=O)c1ccccc1`, the results for the AC50 in [10] and in assay [5] were 50 µM (active) and 12.1 µM (active), respectively. Besides, the call (in assay [11]; with CYP2C8 (gene 1558); with CYP2E1 (gene 1571); in assay [1]; in assay [2]; in assay [4]) was inactive. Further, the call (in assay [12]; in the assay with CYP3A5 (gene 1577); in assay [13]; in assay [14]; in assay [6]; in assay [7]) was inactive. Also, the result in assay [8] and in assay [9] was inactive.

The record behind these values is PubChem BioAssay (EPA / NIEHS).
